Results filed as inconclusive are left out. The source made the active and inactive calls. Unless noted, the call rests on the fitted dose curve.
Legend:
[1] = qHTS assay to identify small molecule antagonists of the vitamin D receptor (VDR) signaling pathway - cell viability counter screen (AID 743225; active means well fitted curve in the direction sought with a large enough effect in the repeat runs; an effect the other way counts as inactive or inconclusive; further: nearly all actives have a fitted effect of over 50% in size)
Outline: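 Viability counter screen run in the same wells as the beta-lactamase reporter assay: HEK 293T VDR-UAS-bla cells, 16 h compound exposure at 37C with 3 nM (final) 1-alpha,25-dihydroxyvitamin D3. CellTiter-Glo luminescence, 30 min, room temperature.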

[2] = qHTS assay to identify small molecule agonists of the NFkB signaling pathway - cell viability counter screen (AID 1159515); further: series mostly up to about 61 µM; nearly all actives have a fitted effect of over 55% in size
Outline: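 Luminescence from CellTiter-Glo (30 min, room temperature) gives viability, measured in the same wells as the beta-lactamase reporter read. Cells were NFkB-bla ME-180, 2,000 per well, treated 5 hr with compounds.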

[3] = qHTS assay to identify small molecule agonists of the endoplasmic reticulum stress response signaling pathway (AID 1159516; active means well fitted activation curve with a large enough effect in the signal ratio in the repeat runs, not every such curve was filed as active; the % refers to the signal ratio)
Outline: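 Read-out is beta-lactamase cleavage of a FRET substrate (405 nm excitation; 460 and 530 nm emissions) in ESRE-bla HeLa cells after a 5 hr compound exposure at 37 C. Substrate incubation ran 2 hr at room temperature.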

[4] = qHTS assay to identify small molecule agonists of the endoplasmic reticulum stress response signaling pathway - cell viability counter screen (AID 1159517);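 further: HeLa cells carrying an ER stress response element beta-lactamase reporter; series mostly up to about 61 µM; nearly all actives have a fitted effect of over 50% in size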
Outline: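 CellTiter-Glo was added to wells already read for beta-lactamase FRET, and luminescence was recorded 30 min later. Cells: ESRE-bla HeLa, 1,500 per well, compound exposure 5 hr at 37 C.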

[5] = qHTS assay to identify small molecule antagonists of the retinoid-related orphan receptor gamma (ROR-gamma) signaling pathway - cell viability counter screen (AID 1159520; active means well fitted curve in the direction sought with a large enough effect in the repeat runs; an effect the other way counts as inactive or inconclusive; further: nearly all actives have a fitted effect of over 50% in size)
Outline: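 Tet-on ROR gamma CHO cells (1,000/well) were plated 4 hr, given compounds in DMSO for 2 hr at 37 C, then induced with 1 uM final doxycycline for 16 hr. Viability was read as ATP by CellTiter-Glo luminescence after 30 min.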

[6] = target: Nuclear receptor ROR-gamma (Homo sapiens) (UniProt P51449); assay: qHTS assay to identify small molecule antagonists of the retinoid-related orphan receptor gamma (ROR-gamma) signaling pathway (AID 1159521; active means well fitted curve in the direction sought with a large enough effect in the repeat runs; an effect the other way counts as inactive or inconclusive; further: nearly all actives have a fitted effect of over 50% in size; further: potency means the concentration at half of the fitted maximal effect)
Outline: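 Luminescence readout (ONE-Glo, 30 min RT) after 16 h doxycycline induction; loss of signal scored as antagonism. CHO cells with TET-inducible RORγ and RORE-LUC reporter; compounds added 2 h before 1 uM final doxycycline.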

[7] = qHTS assay to identify small molecule agonists of the AP-1 signaling pathway - cell viability counter screen (AID 1159525); further: nearly all actives have a fitted effect of over 55% in size
Outline: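 ME-180 AP-1-bla, 2500 cells/well, Opti-MEM + 0.5% dialyzed FBS; overnight 37 °C; cpd 15-pt titration, 5 h 37 °C; CellTiter-Glo 30 min RT; luminescence read; normalised to TOAB and DMSO controls.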

[8] = qHTS assay to identify small molecule agonists of the AP-1 signaling pathway (AID 1159526)
[9] = qHTS assay to identify small molecule agonists of the RXR signaling pathway - cell viability counter screen (AID 1159529; active means well fitted curve in the direction sought with a large enough effect in the repeat runs; an effect the other way counts as inactive or inconclusive)
Outline: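 Luminescence from CellTiter-Glo (30 min, RT) measured viability in the same wells as the beta-lactamase reporter readout. Cells: GeneBLAzer RXR-alpha HEK 293T, 2% charcoal-stripped FBS. Compound exposure 16 hr, 37 C.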

[10] = target: Retinoic acid receptor RXR-alpha (Homo sapiens) (UniProt P19793); assay: qHTS assay to identify small molecule agonists of the RXR signaling pathway (AID 1159527); further: nearly all actives have a fitted effect of over 35% in size
Chain of Retinoic acid receptor RXR-alpha (Homo sapiens) (P19793 whole entry, looked up): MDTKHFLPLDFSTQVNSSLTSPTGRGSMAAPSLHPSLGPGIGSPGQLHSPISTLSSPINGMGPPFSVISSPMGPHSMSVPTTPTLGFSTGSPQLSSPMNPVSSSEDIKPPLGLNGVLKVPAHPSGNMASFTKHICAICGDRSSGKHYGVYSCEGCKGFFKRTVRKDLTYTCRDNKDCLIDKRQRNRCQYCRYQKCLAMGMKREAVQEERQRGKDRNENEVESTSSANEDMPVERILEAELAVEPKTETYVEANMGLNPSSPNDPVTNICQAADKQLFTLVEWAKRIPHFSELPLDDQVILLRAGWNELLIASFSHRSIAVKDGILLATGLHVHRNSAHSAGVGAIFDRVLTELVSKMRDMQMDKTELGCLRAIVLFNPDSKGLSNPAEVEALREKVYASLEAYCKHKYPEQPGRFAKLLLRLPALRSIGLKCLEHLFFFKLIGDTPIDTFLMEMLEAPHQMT
Outline: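 Agonist mode; 9-cis retinoic acid positive control. HEK 293T UAS-bla reporter cells, 2% charcoal-stripped FBS, 16 hr compound exposure at 37 C/5% CO2. LiveBLAzer B/G FRET substrate 2 hr RT; ex 405, em 460/530 nm.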

Measured: Potency

CN(C)CCOC(c1ccccc1)c1ccc(Br)cc1 (configuration not stated)
inactive: [1] | [2] | [3] | [4] | [5] | [6] | [7]

CN1CCC(=C2c3ccccc3Sc3ccccc32)CC1
active: [6] 29.8 µM
inactive: [2] | [3] | [4] | [5] | [7]

CN(C)c1ccc(C(c2ccccc2)c2ccc(N(C)C)cc2)cc1
active: [6] 27.3 µM
inactive: [1] | [2] | [3] | [4] | [5] | [8]

O=C(OCCc1ccccc1)c1ccccc1
inactive: [1] | [2] | [3] | [4] | [5] | [6] | [9]

CCOC(=O)C(O)c1ccccc1 (configuration not stated)
inactive: [1] | [2] | [3] | [4] | [5] | [6] | [8] | [10]

O=C(OCCCCCCOC(=O)c1ccccc1)c1ccccc1
inactive: [1] | [2] | [3] | [4] | [5] | [6] | [7]

Clc1ccc2c(c1)CCc1cccnc1C2=C1CCNCC1
inactive: [2] | [3] | [4] | [5] | [6] | [8]

CCCCC(=O)OCC(=O)[C@H]1[C@H](C)C[C@H]2[C@@H]3C[C@H](F)C4=CC(=O)C=C[C@]4(C)[C@@]3(F)[C@@H](O)C[C@@]21C
inactive: [2] | [3] | [4] | [5] | [7] | [8] | [10]

CC1(c2ccccc2)OC(C(=O)O)=CC1=O (configuration not stated)
inactive: [2] | [3] | [4] | [5] | [7] | [8] | [10] | [9]

CC1=CC[C@H](C(C)C)C=C1
inactive: [2] | [3] | [4] | [5] | [7] | [8]

Cc1cccc(Nc2ccccc2)c1
inactive: [1] | [2] | [3] | [4] | [5] | [6] | [9]

CNCCCCOc1ccccc1Cc1ccccc1
inactive: [2] | [3] | [4] | [5] | [7]

CC1OC(=O)C(C)OC1=O (configuration not stated)
inactive: [2] | [3] | [4] | [5] | [7] | [8] | [10]

C=C1[C@H]2CC[C@@H]3[C@H]2C(C)(C)CCC[C@]13C
inactive: [2] | [3] | [4] | [5] | [7] | [8] | [10] | [9]

N=c1ccn2c(n1)O[C@H]1[C@H](O)[C@@H](CO)O[C@H]12
inactive: [2] | [3] | [4] | [5] | [7] | [8] | [10] | [9]

C[C@@H]1C[C@H]2[C@@H]3CCC4=CC(=O)C=C[C@]4(C)[C@@]3(F)[C@@H](O)C[C@]2(C)[C@@]1(O)C(=O)COC(=O)c1ccncc1
inactive: [2] | [3] | [4] | [5] | [7] | [8] | [10]

C/C=C(/C(=C/C)c1ccc(OC(C)=O)cc1)c1ccc(OC(C)=O)cc1
inactive: [1] | [2] | [3] | [4] | [5] | [6] | [9]

Nc1cc(C(=O)O)c(O)c(S(=O)(=O)O)c1
inactive: [2] | [3] | [4] | [5] | [7] | [8] | [10] | [9]

O=CC1CC=CCC1 (configuration not stated)
inactive: [2] | [3] | [4] | [5] | [7] | [8] | [10] | [9]

CC(C)=CCC/C(C)=C/CC/C(C)=C/CO
inactive: [1] | [2] | [3] | [4] | [5] | [6]

CC/C=C\CCOC(=O)CC
inactive: [1] | [2] | [3] | [4] | [5] | [7] | [8] | [10] | [9]

CC(C)(C)OCC1CO1 (configuration not stated)
inactive: [1] | [2] | [3] | [4] | [5] | [7] | [8] | [10] | [9]

CNC(=O)CN(CCN(CCN(CC(=O)[O-])CC(=O)NC)CC(=O)[O-])CC(=O)[O-].O.[Gd+3]
inactive: [2] | [3] | [4] | [5] | [7] | [8] | [10] | [9]

Cc1ncc(CO)c(C=O)c1O
inactive: [2] | [3] | [4] | [5] | [7] | [8] | [10] | [9]

NCC(=O)CCC(=O)O
inactive: [1] | [2] | [3] | [4] | [5] | [7] | [8] | [10] | [9]

CCCCCCCCCOS(=O)(=O)O
inactive: [1] | [2] | [3] | [4] | [5] | [7] | [8] | [10] | [9]

— PubChem BioAssay (Tox21)
